High-throughput results from PubChem.
In the library only some 1.6% were active in any assay of this set; here they are far more common.
KCNQ2 block: rat KCNQ2 potassium channel inhibitors, primary screen, cell-based, CHO-K1, FluxOR thallium flux, B-score; Potassium voltage-gated channel subfamily KQT member 2 (Rattus norvegicus), O88943; 20 min; hits give low values; B-score at 10 µM; actives 1.1% (n = 310,000); AID 2156, 2009;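 active = fluorescence ratio B-score at most minus 3 library SDs, with starting brightness B-score within 2 library SDs, cut at about -5.5 in these data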
Target sequence (O88943 whole entry, looked up): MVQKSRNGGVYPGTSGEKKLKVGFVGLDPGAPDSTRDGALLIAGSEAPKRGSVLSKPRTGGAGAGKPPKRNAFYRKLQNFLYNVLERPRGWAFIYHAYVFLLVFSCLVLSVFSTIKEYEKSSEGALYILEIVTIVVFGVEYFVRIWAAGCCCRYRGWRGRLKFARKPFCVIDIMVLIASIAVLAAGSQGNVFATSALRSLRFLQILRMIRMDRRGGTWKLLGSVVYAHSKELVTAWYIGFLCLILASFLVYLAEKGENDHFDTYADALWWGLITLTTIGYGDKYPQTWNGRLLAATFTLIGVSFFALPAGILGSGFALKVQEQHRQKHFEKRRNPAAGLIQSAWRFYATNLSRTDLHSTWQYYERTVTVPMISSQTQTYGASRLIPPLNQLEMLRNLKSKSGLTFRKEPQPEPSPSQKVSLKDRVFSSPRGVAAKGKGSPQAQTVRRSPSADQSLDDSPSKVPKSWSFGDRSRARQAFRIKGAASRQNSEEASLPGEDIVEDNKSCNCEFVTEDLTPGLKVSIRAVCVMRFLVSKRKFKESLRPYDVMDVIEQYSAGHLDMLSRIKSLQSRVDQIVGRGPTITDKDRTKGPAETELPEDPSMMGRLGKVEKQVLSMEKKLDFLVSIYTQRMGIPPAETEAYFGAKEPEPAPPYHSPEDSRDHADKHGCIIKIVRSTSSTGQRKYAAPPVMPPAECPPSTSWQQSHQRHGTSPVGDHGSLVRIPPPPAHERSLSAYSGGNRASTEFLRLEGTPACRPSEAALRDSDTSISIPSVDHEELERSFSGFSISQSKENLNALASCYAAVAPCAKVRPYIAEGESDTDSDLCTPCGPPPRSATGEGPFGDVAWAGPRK
KCNQ2 enhance: potentiators of rat KCNQ2 potassium channel; CHO-K1 KCNQ2, FluxOR thallium flux fluorescence; hits give high values; AID 2239, 2010; Potassium voltage-gated channel subfamily KQT member 2 (Rattus norvegicus), O88943; B-score at 10 µM; actives 0.54% (n = 310,000);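 active = fluorescence ratio B-score at least 3 SD of library B-scores, with initial fluorescence B-score within 3 of them, cut at about 5.3 in these data; same plate scores as AID 2156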;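 note: B-score of peak minus minimum over baseline fluorescence ratio after K+ and Tl+ stimulus; positive B-score means potentiation of KCNQ2 with more thallium influx and brighter signal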
* = called active by the depositor; i = inactive; . = no result shown.

SMILES	KCNQ2 block	KCNQ2 enhance
C=CCn1c(-c2csc(-c3ccccc3)n2)n[nH]c1=S	i	0.16
CC(OC(=O)COc1ccc(C#N)cc1)C(=O)Nc1ccc(Cl)cn1 (stereo not given)	i	.
Cc1ccc(S(=O)(=O)N2CCC(C(=O)N3CC(C)OC(C)C3)CC2)cc1 (stereo not given)	i	1.4
O=C(c1cc(-c2ccc(Cl)s2)nc2ccccc12)N1CCCC1	i	0.14
Cc1ccc(C)c(NC(=O)c2ccccc2O)c1	i	0.05
Cc1ccc([N+](=O)[O-])cc1NC(=O)CN(C(=O)c1ccccc1Cl)C1CCCCC1	i	.
Cc1ccc(NC(=O)CN2C(=O)NC3(CCCc4ccccc43)C2=O)cc1S(=O)(=O)N1CCOCC1 (stereo not given)	i	.
Cc1ccc(F)cc1CNC(=O)C1CCC(=O)N(C2CC2)C1 (stereo not given)	i	.
CCn1c2ccccc2c2cc(NC(=O)C(C)Oc3ccccc3)ccc21 (stereo not given)	i	.
Oc1c(CN2CCCCC2)cc(Br)c2cccnc12	i	8.37*
Cn1ccnc1COc1ccc(/C=N/O)cc1	i	.
C/C(=N\Nc1nncc2ccccc12)c1ccc(O)cc1	i	0.41
Cc1noc(C)c1COc1ccc(C(=O)OCC(=O)NCc2ccccc2Cl)cc1	-6.49*	-6.49
CCC1=NN(C(=O)c2ccc(Br)cc2)C(O)(c2ccccc2)C1 (stereo not given)	i	6.04*
CCC(C(=O)OCC(=O)NC(=O)c1ccccc1)c1ccccc1 (stereo not given)	i	.
CCN(CC)c1ccc(C(=O)OCC(=O)Nc2ccccc2-c2ccccc2)cc1	-6.5*	-6.5
N#Cc1nc(COc2cccc(Cl)c2)oc1N1CCN(c2ccccc2)CC1	i	.
COc1ccc(CN2CCC(C(=O)c3cccc(Cl)c3)CC2)cc1	i	0.01
Cc1ccc2cc(CN(Cc3ccco3)C(=O)NCc3ccccc3)c(=O)[nH]c2c1C	i	.
Cc1nc(NC(=O)CCN2C(=O)C3CC=CCC3C2=O)sc1C (stereo not given)	i	.
CC(C)C(=O)Nc1nnc(SCC(=O)NC2CCCC2)s1	i	.
Cn1cccc1Cc1nnc(SCC(=O)NCc2ccccc2Cl)n1-c1ccc(F)cc1	-7.22*	-7.22
CCOC(=O)CSc1ncc(OC)c(Sc2ccc(Cl)cc2)n1	i	.
COc1ccc(CCNCC(O)COc2ccc(Cl)cc2)cc1OC (stereo not given)	i	1.43
CCCc1cc(C(=O)Nc2cc(OC)c(Cl)cc2OC)no1	i	0.12
SMILES	KCNQ2 block	KCNQ2 enhance
CCC(NC(=O)Nc1cc(C)on1)(C(F)(F)F)C(F)(F)F	i	.
S=C(NCc1ccc(Cl)cc1)NCc1ccccn1	i	.
Cc1ccc(S(=O)(=O)N2CCCC2C(=O)NCc2ccccc2Cl)cc1 (stereo not given)	-6.56*	-6.56
Cc1ccc(-n2nc3c(c2NC(=O)c2ccc(F)c(F)c2)CS(=O)(=O)C3)cc1	i	0.57
CCN1CCN(C(=O)C(=O)c2cn(CC(=O)N3CCCC3)c3ccccc23)CC1	i	.
CC1CCN(Cc2c(C(=O)N3CCc4ccccc4C3)nc3ccc(Cl)cn23)CC1	-5.8*	-5.8
CCOC(=O)c1cnc2ccc(C)cc2c1Sc1ccc(F)cc1	-5.55*	-5.55
CC1CCN(c2cc(N)c(Cl)cc2[N+](=O)[O-])CC1	-6.47*	-6.47
CCCCn1c(N)c(N(CCOC)C(=O)Cn2c(=O)oc3ccccc32)c(=O)[nH]c1=O	i	.
O=C1c2ccccc2NC(c2ccccc2)N1Cc1ccco1 (stereo not given)	i	.
c1ccc(-c2onc(-c3ccco3)c2-c2ccc3c(c2)OCO3)cc1	-5.88*	-5.88
Cn1ccnc1C(=O)c1cccc(Br)c1	i	.
Cc1cc(Br)cc(Cl)c1OC(=O)c1ccncc1	i	.
CCOC(=O)C1CCN(c2ccccc2CN2CCN(c3ccccc3OCC)CC2)CC1	-7.18*	-7.18
Cc1cc(C(=O)CSc2ccc(F)cc2)cc(C)c1OC(=S)N(C)C	-6.05*	-6.05
COc1ccc(OCc2nnc(SCC(=O)N(C)Cc3ccccc3)n2N)cc1	i	1.25
NCCNc1ccc(C(=O)N2c3ccccc3Sc3ccccc32)cc1[N+](=O)[O-]	-8.07*	-8.07
CC(NC(=O)Cc1cccs1)C(c1cccs1)N1CCN(c2ccccc2)CC1 (stereo not given)	i	8.25*
O=C(OCC(=O)N(C1CCCCC1)C1CCCCC1)c1ccc(O)cc1	i	0.71
CCN1C(=O)/C(=C/c2cccs2)SC1=Nc1ccc(OC)cc1	i	1.01
COc1ccc(OCC(=O)Nc2ccccc2C(=O)Nc2ccc(C(=O)O)cc2)cc1	i	.
Oc1cc(Br)ccc1C=Nc1ccc(N2CCCCC2)cc1	-5.76*	-5.76
COC(=O)Cn1c(O)c(N=NC(=O)CNC(=O)c2ccncc2)c2ccccc21	i	0.57
Cc1oc(-c2cccc(Cl)c2)nc1CN1CCC(C(=O)NC2CC2)CC1	i	1.17
CCN(c1ccccc1)S(=O)(=O)c1cc(C(=O)Nc2ccc(Br)cc2)ccc1F	-6.2*	-6.2
SMILES	KCNQ2 block	KCNQ2 enhance
CCCCCCCCCCOC(=O)Cn1c(COc2ccc(Cl)cc2)[n+](C)c2ccccc21	i	.
COc1ccc(-c2nnc(Nc3nc4c(OC)cccc4s3)o2)cc1	i	5.45*
CSc1ccc(C(=O)NC2CCSc3ccccc32)cc1 (stereo not given)	i	.
CCC(C)n1c(/C=C/c2ccccc2)nc2ccccc21 (stereo not given)	-5.68*	-5.68
COc1cccc(-n2c(SCC(N)=O)nc3ccccc3c2=O)c1	i	0.67
CCOc1ccc(OCCC(=O)OCC(=O)Nc2cc(OCC)c(N3CCOCC3)cc2OCC)cc1	i	.
CCCCCCNc1nc(NCc2ccco2)nc(OCC)n1	-6.06*	-6.06
CN(C)c1ccc(/C=N/N2C(=S)SC(C)(C)C2N(O)C(=O)Nc2ccc([N+](=O)[O-])cc2)cc1 (stereo not given)	-6.81*	-6.81
Oc1c(Br)cc(/C=N/n2c(-c3ccccc3)n[nH]c2=S)c(Br)c1O	i	.
O=C(NC(=S)NNC(=O)c1ccccc1O)c1ccccc1	i	.
Cc1ccc(C(C)(C)C)c(OCCCn2ccnc2)c1	i	.
CN(Cc1ccc(-n2cccn2)cc1)Cc1nc(-c2cnccn2)no1	i	.
CCOC(=O)CNc1c(-c2ccc(O)cc2)nc2ccc(Cl)cn12	-5.69*	-5.69
Cc1ccc(C(=O)N2Cc3ccccc3CC2C(=O)O)cc1 (stereo not given)	i	2.28
O=C(Nc1cccc(Cl)c1N1CCCC1)c1ccc(Br)o1	-7.9*	-7.9
Cc1ccc(C2CCN(C(=S)Nc3cccc(C)c3)C2)cc1 (stereo not given)	i	0.27
Cc1ccc(S(=O)(=O)c2nc(S(=O)(=O)c3ccc(C)cc3)c(N3CCN(CCO)CC3)s2)cc1	i	.
O=C(CSc1nnc(Cc2cccs2)n1CCc1ccccc1)N1CCCc2ccccc21	-6.47*	-6.47
COc1ccc2oc(C(=O)N(Cc3ccco3)Cc3cccs3)c(C)c2c1	-5.77*	-5.77
O=C(c1ccco1)N1CCN(Cc2nnnn2C2CCCCC2)CC1	i	1.54
Cc1ccc(C(C#N)c2ccc(C(=O)c3ccc(F)cc3)cc2)cc1 (stereo not given)	-6.36*	-6.36
Cc1cc(C)c(C)c(OCCN2CC(C)OC(C)C2)c1 (stereo not given)	i	.
Cc1ccc(C(=O)N(CCc2ccccc2)Cc2ccccc2)cc1S(=O)(=O)N1CCCCC1	-8.06*	-8.06
